The values below come from the antibiotic and cytotoxicity screens of Wong et al. (2023).

In all, about 39,000 compounds went through this assay and about 3,300 (8.5%) were called active. What follows is part of a selection rich in actives, with near analogues and random picks from the rest.

The assay has as its system HepG2. The assay is described as follows: cytotoxicity call (relative viability < 0.9). The following applies: 10 µM.
`CCNC1CC(N)C(OC2OC(CN)=CCC2N)C(O)C1OC1OCC(C)(O)C(NC)C1O.O=S(=O)(O)O.O=S(=O)(O)O` (stereo not drawn): the cytotoxicity call is “inactive”. On to `C[C@H](CO)N1C[C@H](C)[C@@H](CN(C)Cc2ccc(C(F)(F)F)cc2)OCCCC[C@H](C)Oc2ccc(NC(=O)NC3CCCCC3)cc2C1=O`, for which the cytotoxicity call was “active”. Then `COCCNC(=O)C[C@@H]1CC[C@@H]2[C@H](COC[C@@H](O)CN2S(=O)(=O)c2ccccc2C)O1`, with “inactive”. For `COc1cccc(S(=O)(=O)Nc2ccc3c(c2)[C@H]2C[C@H](CC(=O)NCc4ccccc4F)O[C@@H](CO)[C@H]2O3)c1`, the cytotoxicity call was “inactive”. For the compound `Cc1cc(C(C)(C)CC(C)(C)C)ccc1OCCOCC[N+](C)(C)Cc1ccccc1.[Cl-]`, the cytotoxicity call is “active”.

Regarding `O=C1N[C@@H](CC(=O)N2CCN(CCc3ccncc3)CC2)C(=O)Nc2ccccc21`, the cytotoxicity call is “inactive”.

For `C[C@H]1CN([C@@H](C)CO)C(=O)Cc2cc(NC(=O)Nc3cccc4c3CCCC4)ccc2O[C@H]1CN(C)S(=O)(=O)c1ccc(Cl)cc1`, the cytotoxicity call was “inactive”. The same measure for `COC(=O)[C@@H](NC(=O)Cn1cc(COc2ccccc2/C=C(C)/C=C/C(=O)NO)nn1)c1ccccc1`: “active”. Then `Cc1ccccc1/C=C(\C#N)c1nc(-c2ccccc2)cs1`, with “active”; and `O=C(C[C@H]1CC[C@H]2[C@@H](COC[C@H](O)CN2C(=O)Nc2cccc(Cl)c2)O1)NCc1ccccc1F`, with “inactive”; and `NS(=O)(=O)OC[C@H]1C[C@@H](Nc2ccnc3cc(-c4cccc(SC(F)(F)F)c4)nn23)[C@H](O)[C@@H]1O`, with “active”. Then `C[C@@H]1CN([C@@H](C)CO)C(=O)Cc2cc(NC(=O)Nc3ccccc3)ccc2O[C@H]1CN(C)S(=O)(=O)c1cn(C)cn1`, with “inactive”; and `C[C@H](CO)N1C[C@H](C)[C@H](CN(C)C(=O)Nc2ccc(F)cc2)Oc2ncc(C#Cc3ccc(C(F)(F)F)cc3)cc2C1=O`, with “inactive”. `C[C@@H]1CCCCO[C@H](CN(C)C(=O)NC2CCCCC2)[C@@H](C)CN([C@H](C)CO)C(=O)c2cc(NC(=O)Nc3ccc(F)cc3)ccc2O1`: the cytotoxicity call was “inactive”. Take `O=C(NC1CCN(CCCCC2(C(=O)NCC(F)(F)F)c3ccccc3-c3ccccc32)CC1)c1ccccc1-c1ccc(C(F)(F)F)cc1`: the cytotoxicity call was “active”. Then `COc1cc(O)c(C(=O)c2ccccc2)cc1S(=O)(=O)O`, with “inactive”; and `Cn1cc(S(=O)(=O)N2CCN(Cc3ccccc3)CC2)c(=O)n(C)c1=O`, with “inactive”; and `C=C(C)[C@@H]1CC[C@]2(COC(C)=O)CC[C@]3(C)[C@H](CC[C@@H]4[C@@]5(C)CC[C@H](OC(C)=O)C(C)(C)[C@@H]5CC[C@]43C)[C@@H]12`, with “inactive”. Then `COc1ccccc1S(=O)(=O)N(C)C[C@@H]1Oc2cc(C#CCC(C)C)ccc2S(=O)(=O)N([C@@H](C)CO)C[C@H]1C`, with “inactive”. Take `C[C@H]1CN([C@@H](C)CO)C(=O)c2cccc(NC(=O)Nc3ccc4c(c3)OCO4)c2O[C@@H]1CN(C)Cc1ccc(C(F)(F)F)cc1`: the cytotoxicity call is “inactive”. The same measure for `O=C(Nc1ccc2ccccc2c1)c1ccc(Cl)cc1Cl`: “inactive”. The same measure for `C[C@H]1CCCCO[C@H](CN(C)Cc2ccc(Cl)c(Cl)c2)[C@@H](C)CN([C@@H](C)CO)C(=O)c2cc(NC(=O)Cc3ccccc3)ccc2O1`: “active”; for `COc1ccc(CN(C)C[C@H]2OCCCC[C@@H](C)Oc3ccc(NS(=O)(=O)c4ccc(C)cc4)cc3C(=O)N([C@H](C)CO)C[C@H]2C)cc1`: “inactive”; for `NCc1csc2c1CCCC2`: “inactive”. `O=C(C[C@H]1CC[C@@H]2[C@H](COC[C@@H](O)CN2Cc2cccc(C(F)(F)F)c2)O1)NCCc1ccncc1`: the cytotoxicity call was “active”. Regarding `C[C@@H]1CN([C@@H](C)CO)C(=O)c2cccc(NC(=O)NC3CCCCC3)c2O[C@@H]1CN(C)C(=O)Nc1ccc(C(F)(F)F)cc1`, the cytotoxicity call was “inactive”. The same measure for `CC(C)NC(=O)N(C)C[C@@H]1Oc2ccc(NS(=O)(=O)c3ccc(F)cc3)cc2C(=O)N([C@@H](C)CO)C[C@H]1C`: “inactive”; for `CCCCCCC#C[Si](O[C@H](c1ccccc1)c1cn(Cc2cccc(Cl)c2)nn1)(C(C)C)C(C)C`: “inactive”.

On to `CC(C)(O)[C@H]1CC[C@@](C)([C@H]2[C@@H](O)C[C@@]3(C)[C@@H]4C[C@H](O[C@@H]5O[C@H](CO)[C@@H](O)[C@H](O)[C@H]5O)[C@H]5C(C)(C)[C@@H](O[C@@H]6OC[C@@H](O)[C@H](O)[C@H]6O)CC[C@@]56C[C@@]46CC[C@]23C)O1`, for which the cytotoxicity call was “inactive”.

`CN(C)CC(=O)N[C@@H]1C=C[C@@H](CC(=O)NCCN2CCCCC2)O[C@H]1CO`: the cytotoxicity call is “inactive”. Then `C[C@@H]1CN([C@@H](C)CO)C(=O)c2cc(NS(=O)(=O)c3ccc(Cl)cc3)ccc2O[C@@H](C)CCCCO[C@H]1CN(C)S(=O)(=O)c1ccc(Cl)cc1`, with “inactive”; and `Oc1ccc(Cl)c2c1CCC2`, with “inactive”. The same measure for `C[C@@H]1CN([C@H](C)CO)C(=O)c2cc(NC(=O)Nc3ccc(F)cc3)ccc2O[C@@H](C)CCCCO[C@@H]1CN(C)Cc1ccccc1`: “inactive”.

For the compound `Cc1noc(C)c1S(=O)(=O)N(C)C[C@@H]1Oc2ccc(NS(C)(=O)=O)cc2CC(=O)N([C@H](C)CO)C[C@@H]1C`, the cytotoxicity call was “inactive”. As to `C[C@@](Cc1ccc(O)c(O)c1)(NN)C(=O)O`, the cytotoxicity call was “active”. On to `COc1ccc([Si](C)(C)[C@@H]2[C@@H](CCO)O[C@]3(C(=O)N(Cc4ccc(N5CCCCC5=O)cc4)c4ccccc43)[C@H]2C)cc1`, for which the cytotoxicity call was “inactive”. `C[C@H](CO)N1C[C@H](C)[C@@H](CN(C)S(=O)(=O)c2ccc(F)cc2)Oc2c(NC(=O)C3CC3)cccc2C1=O`: the cytotoxicity call was “inactive”.

Consider `CNCc1cc2ccccc2s1`, for which the cytotoxicity call was “inactive”. The same measure for `CC(C)NC(=O)Nc1ccc2c(c1)C(=O)N([C@H](C)CO)C[C@@H](C)[C@@H](CN(C)Cc1ccc(-c3ccccc3)cc1)O2`: “inactive”; for `C[C@H](CO)N1C[C@H](C)[C@@H](CN(C)C(=O)Nc2ccc(C(F)(F)F)cc2)OCCCC[C@H](C)Oc2ccc(N(C)C)cc2C1=O`: “inactive”; for `C[C@H](CO)N1C[C@H](C)[C@H](CN(C)C(=O)Nc2cccc3ccccc23)Oc2ccc(NS(=O)(=O)c3cccs3)cc2CC1=O`: “inactive”. For `C[C@H]1CN([C@@H](C)CO)C(=O)c2cc(NC(=O)Cc3ccccc3)ccc2O[C@H]1CN(C)Cc1ccc(Oc2ccccc2)cc1`, the cytotoxicity call was “inactive”. Then `Cc1cccc(CN(C)C[C@@H]2Oc3ncc(-c4cc5ccccc5o4)cc3C(=O)N([C@H](C)CO)C[C@@H]2C)c1`, with “active”; and `COC(=O)CCC(C)C1CCC2C3CCC4CC(O)CCC4(C)C3CC(O)C12C` (stereo not drawn), with “inactive”; and `C[C@H]1CCCCO[C@@H](CN(C)C(=O)C2CCCCC2)[C@@H](C)CN([C@@H](C)CO)C(=O)c2cc(NC(=O)Nc3ccc(C(F)(F)F)cc3)ccc2O1`, with “active”.

Regarding `Cc1ccc(S(=O)(=O)Nc2cccc3c2O[C@H](CN(C)C(=O)Nc2cccc4ccccc24)[C@@H](C)CN([C@@H](C)CO)C3=O)cc1`, the cytotoxicity call is “active”.

Consider `CCCCC(=O)c1ccc(O)cc1`, for which the cytotoxicity call was “inactive”.

On to `C[C@@H]1CCCCO[C@@H](CN(C)C(=O)Cc2ccccc2)[C@@H](C)CN([C@@H](C)CO)C(=O)c2cc(NC(=O)Nc3ccc(C(F)(F)F)cc3)ccc2O1`, for which the cytotoxicity call was “inactive”. Then `COc1ccc(NC(=O)Nc2ccc3c(c2)C(=O)N([C@H](C)CO)C[C@@H](C)[C@H](CN(C)Cc2ccc(Oc4ccccc4)cc2)O3)cc1`, with “inactive”; and `O=C1CN(S(=O)(=O)Cc2ccccc2)C[C@H]2[C@@H](c3ccc(C#Cc4cccc(F)c4)cc3)[C@H](CO)N12`, with “active”. Consider `O=C(C[C@@H]1CC[C@@H]2[C@H](COC[C@H](O)CN2C(=O)Nc2ccc(Cl)c(Cl)c2)O1)NCc1ccc(Cl)c(Cl)c1`, for which the cytotoxicity call is “inactive”.

As for `C[C@H]1CN([C@@H](C)CO)C(=O)c2cc(NC(=O)Nc3ccc(C(F)(F)F)cc3)ccc2O[C@@H]1CN(C)C(=O)Nc1ccc2c(c1)OCO2`, the cytotoxicity call is “active”.

In the case of `COc1ccc(NC(=O)Nc2ccc3c(c2)[C@@H]2C[C@H](CC(=O)NCc4ccccn4)O[C@H](CO)[C@@H]2O3)cc1`, the cytotoxicity call is “inactive”. Consider `CN1C(=O)c2cc(NC(=O)c3ccc(F)c(F)c3)ccc2OC[C@H]2O[C@@H](CC(=O)N3CCOCC3)CC[C@@H]21`, for which the cytotoxicity call was “inactive”. Consider `C[C@H]1CN([C@@H](C)CO)C(=O)c2cccc(NC(=O)c3ccc(-c4nccs4)cc3)c2O[C@H]1CN(C)Cc1ccc(C(F)(F)F)cc1`, for which the cytotoxicity call was “inactive”. The same measure for `Cc1cc(C(=O)N2CCNC(=O)C2(C)C)no1`: “inactive”. Then `C[C@@H]1CN([C@H](C)CO)C(=O)Cc2cc(NS(=O)(=O)c3ccccc3)ccc2O[C@@H]1CN(C)Cc1ccc(Cl)c(Cl)c1`, with “active”; and `Cc1nc[nH]c1CN(C)[C@H](C)C(=O)N(C)C`, with “inactive”.

On to `Nc1nc(/C(=N/O)C(=O)N[C@@H]2C(=O)N3C(C(=O)O)=C(/C=C4\CCN([C@@H]5CCNC5)C4=O)CS[C@H]23)ns1`, for which the cytotoxicity call was “inactive”. With `COc1cc2c3cc1Oc1cc(ccc1O)O[C@H]1c4c(cc(OC)c(O)c4Oc4ccc(cc4)C[C@@H]3N(C)CC2)CCN1C`, the cytotoxicity call was “inactive”. Then `O=C(C[C@@H]1CC[C@H]2[C@@H](COC[C@H](O)CN2C(=O)Nc2cccc(Cl)c2)O1)NCCCN1CCOCC1`, with “inactive”.

For the compound `O=C(O)c1ccccn1`, the cytotoxicity call was “inactive”. The same measure for `C[C@H]1CN([C@@H](C)CO)C(=O)Cc2cc(NC(=O)C3CCCCC3)ccc2O[C@H]1CN(C)Cc1ccc(C(F)(F)F)cc1`: “inactive”.
